About 360 (0.41%) of roughly 87,000 compounds were called active. No stated cut-off is given here; in the data, active means cytotoxicity above about 50%; inactive means the rest. This excerpt belongs to a sample that is enriched for actives.
Experiment: cytotoxicity in HT1080 fibrosarcoma cells, cell-based, fluorescence readout (AID 620);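 further: cells exposed to compound overnight then 4 h with Alamar Blue; 0% = vehicle DMSO and 100% = killing control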
Conditions: HT1080 viability, at 10 µM, stronger effect = higher value

Compound	cytotoxicity
CCn1cnc2cc(NCc3nc4ccccc4n3C)ccc21	1.7% (inactive)
c1cc2c(cc1C1CCCCC1)c1c3n2CCCNC3CCC1 (configuration not stated)	69.7% (active)
COc1cccc(C2N(c3ccccn3)C(=O)C3CCCN32)c1OC (configuration not stated)	-9.8% (inactive)
Cn1c(SCc2ccon2)nc2ccccc2c1=O	2.4% (inactive)
Cc1cc2c(c(C)nn2-c2ccccc2)c(=O)o1	-11.4% (inactive)
Cc1ccc(NC(=O)C2(N(CC(C)C)C(=O)Cn3nnnc3N)CCCCC2)cc1	3% (inactive)
CSC1=Nc2sc3c(c2C2=NCCN12)CCCC3	7.2% (inactive)
CCc1ccccc1NS(=O)(=O)c1ccc2[nH]cc(C(=O)NCC3CCCO3)c(=O)c2c1 (configuration not stated)	3.1% (inactive)
CCC1=Nc2cc(C(=O)NCCCOC)ccc2Sc2ccccc21	68.1% (active)
COCCn1c(SCC(=O)NCc2cccs2)nnc1-c1ccc(OC)cc1	7.9% (inactive)
N#CC1=C(N)Oc2c(ccc3ccccc23)C1c1cccs1 (configuration not stated)	65.3% (active)
COc1cccc(C2=NOC(C(=O)NCc3cccs3)C2)c1 (configuration not stated)	-1.8% (inactive)
CCOC(=O)c1ccccc1NS(=O)(=O)c1ccc(OCC)cc1	55.2% (active)
COc1cc(OC)cc(-c2nnc(SCC(=O)N3CCCC3)o2)c1	9% (inactive)
COc1ccc(NC(=O)c2ccco2)c(NC(=O)Cc2cccs2)c1	-0.8% (inactive)
C(=C\c1ccccc1)/CSc1nnc(-c2ccccc2)n1Cc1ccco1	53.5% (active)
O=C(N1CCOCC1)n1nnc2ccccc21	-1.4% (inactive)
CCOc1ccc(Nc2cc(C)nc(-n3nc(C)cc3C)n2)cc1	50.6% (active)
Cc1cc(N)n(-c2ncnc3scc(-c4ccc(Cl)cc4)c23)n1	7.2% (inactive)
COC(=O)C1=C(C)N(CCc2ccccc2)C(=O)C1(NS(=O)(=O)c1ccc(NC(C)=O)cc1)C(F)(F)F (configuration not stated)	-19.4% (inactive)
CC(=O)c1ccc(NC(=O)c2ccn[nH]2)cc1	-0.3% (inactive)
CC(C)N=C(NC#N)SCc1ccccc1	0.9% (inactive)
Cc1cc(=O)c2ccccc2[nH]1	26.5% (inactive)
COc1cccc2c(=O)n(CC(=O)NC3CCCC3)ccc12	2.2% (inactive)
COc1ccc2c(c1OC)C(=O)OC2Nc1ncc(Br)cc1Br (configuration not stated)	6.2% (inactive)

Compound	cytotoxicity
CC(CN1CCCCC1)OC(=O)Cc1ccc(Cl)cc1 (configuration not stated)	-6.9% (inactive)
Cn1c(=O)c2c(nc(SCCCC#N)n2Cc2c(F)cccc2Cl)n(C)c1=O	1.4% (inactive)
Oc1ccc(CN2CCc3ccccc3C2)c2cccnc12	33.5% (inactive)
COc1ccc(OC)c(S(=O)(=O)Nc2cc(OC)c(Cl)cc2OC)c1	9.8% (inactive)
CCOC(=O)N1CCN(c2c(N3CCN(c4ccccn4)CC3)c(=O)c2=O)CC1	-3% (inactive)
Cc1ccccc1NC(=O)CN1C(=O)NC2(CCCCC2)C1=O	10% (inactive)
CCC(=O)Nc1ccc(NC(=O)c2cc3ccccc3o2)cc1	-1.5% (inactive)
O=C(NCC(c1cccs1)N1CCOCC1)c1ccco1 (configuration not stated)	9% (inactive)
CCC(C(=O)NC1CCCC1)N(Cc1cccs1)C(=O)Cn1nnc(-c2ccc(OC)c(OC)c2)n1 (configuration not stated)	-0.6% (inactive)
O=C(Nc1ccc(N2CCN(C(=O)c3ccccc3)CC2)c(Cl)c1)c1ccc(Br)o1	22.5% (inactive)
Cc1cc(=O)oc2cc(OCC3CC(c4ccccc4)=NO3)ccc12 (configuration not stated)	8.1% (inactive)
CCCCCCCCCn1c2c(c(=N)c3c1CCC3)CCC2	51.6% (active)
COc1ccc(N(CC(=O)Nc2cc(Cl)ccc2OC)S(=O)(=O)c2c(C)noc2C)cc1	53.8% (active)
C=Cn1c(C(=O)O)cc(CC)c1-c1ccccc1	-2.7% (inactive)
COc1ccc2c(c1OC)C(=O)N1c3cccc(Cl)c3C(=O)OC21 (configuration not stated)	14.4% (inactive)
CCOC(=O)c1[nH]c(C)c(C(=O)N2CCc3ccccc32)c1C	57.9% (active)
O=C(CN1CCc2ccccc2C1)Nc1ccccc1N1CCCCCC1	-18.8% (inactive)
O=C(N/N=C/C(Br)=C/c1ccccc1)c1n[nH]c2c1CCC2	66.4% (active)
CCOCCCn1c(SCC(=O)Nc2ccc(C(N)=O)cc2)nc2ccccc2c1=O	-6% (inactive)
O=S(=O)(Nc1ccc(-c2nc3cccnc3s2)cc1)c1cccs1	-6.8% (inactive)
O=C(Nc1cc(C(F)(F)F)ccc1N1CCOCC1)c1ccc[n+]([O-])c1	8.9% (inactive)
COc1ccc(C2=Nn3c(nnc3-c3ccncc3)SC2)cc1	-6.8% (inactive)
CCCOc1ccc(Br)cc1/C=N/O	-13% (inactive)
COc1cccc(CNC(=O)c2cc3ccccn3n2)c1	0% (inactive)
CN1C(=O)CC(Sc2ncccc2C(=O)O)C1=O (configuration not stated)	1.8% (inactive)

Compound	cytotoxicity
Brc1ccc(-c2nnc3n2-c2ccccc2CC3)cc1	2% (inactive)
COc1cc(CNc2cc(C)ccc2C)cc(OC)c1OC	-14.1% (inactive)
CCOc1ccc2nc(NC(=O)C3CCN(c4cnccn4)CC3)sc2c1	-5.6% (inactive)
COc1ccc(CC(=O)NC2CCN(CC(=O)Nc3ccc4c(c3)OCCO4)CC2)cc1OC	-8.3% (inactive)
CCOC(=O)CSc1nnc(Cn2c(=O)sc3ccccc32)n1C	1.9% (inactive)
CCn1c(SCC(=O)Nc2ccc3c(c2)OCCO3)nnc1-c1ccccn1	37% (inactive)
Cc1ccc(C(=O)N2CCC(C(N)=O)CC2)cc1C	-2.5% (inactive)
CCOc1ccccc1C(=O)N1CCOCC1	-16.5% (inactive)
CCC(=O)N1CCN(c2ccc(NC(=O)c3cc4ccccc4o3)cc2Cl)CC1	96.3% (active)
COc1ccc(-c2noc(CN3CCCCC3)n2)cc1OC	11.9% (inactive)
COc1ccccc1NC(=O)N1CCC(c2nc3cc(C)c(C)cc3[nH]2)CC1	72.8% (active)
CCOC(=O)c1c(C)[nH]c(C(=O)OCC(=O)N2CCc3ccccc32)c1C	-4.1% (inactive)
COc1ccccc1-c1cc(C(F)(F)F)nc(S(=O)(=O)CCCC(=O)O)n1	-3.7% (inactive)
Oc1ccc(Nc2nc(-c3ccc(O)cc3)cs2)cc1	2.8% (inactive)
O=C(c1ccco1)N1CCN(C(=O)N2c3ccccc3Sc3ccccc32)CC1	60.9% (active)
CCOC(=O)C1=C(N)n2c(s/c(=C\c3cccs3)c2=O)=C(C(=O)OCC)C1c1cccs1 (configuration not stated)	56.3% (active)
COc1cc(C2C(C#N)=C(C)NC3=C2C(=O)CC(C)(C)C3)cc(OC)c1O (configuration not stated)	-2.1% (inactive)
O=C(CCn1cccc1)Nc1ccccc1F	-5.1% (inactive)
O=C1OC(Nc2nccs2)c2ccccc21 (configuration not stated)	19.8% (inactive)
Cc1c(C(=O)OCC(C)C)[nH]c2c1C(=O)CC(c1cccs1)C2 (configuration not stated)	66% (active)
O=C(O)Cc1ccc(C(=O)c2cccs2)s1	6.9% (inactive)
O=C(Cn1cnc2ccccc2c1=O)OCC(=O)c1ccc2c(c1)OCCO2	-7.6% (inactive)
c1ccc2c(c1)c1c3n2CCNC3CCC1 (configuration not stated)	-2.4% (inactive)
Cc1cccc(NS(=O)(=O)Cc2ccccc2)n1	-2.7% (inactive)
COc1ccc2cc(C(c3nnnn3Cc3ccccc3)N3CCCCCC3)c(=O)[nH]c2c1 (configuration not stated)	17.3% (inactive)

Compound	cytotoxicity
CCCCN(C(=O)CNC(=O)c1ccco1)C(C(=O)NC1CCCCC1)c1ccc(OC)cc1OC (configuration not stated)	-14.5% (inactive)
Cc1cc(C(=O)OCC(=O)NCc2ccco2)c(C)n1-c1ccc(F)cc1	63.7% (active)
CC(C)Sc1nc(-c2ccccc2)cc(=O)[nH]1	16.9% (inactive)
CC(C)(C)c1cc(NCCCn2ccnc2)n2ncc(-c3ccc(Cl)cc3)c2n1	-4.9% (inactive)
CC(=O)c1ccc(NC(=O)C(Cc2ccccc2)NC(=O)c2ccco2)cc1 (configuration not stated)	16.9% (inactive)
COC(=O)c1ccc(NC(=O)CSc2nncn2C)cc1	3.9% (inactive)
CCCCOc1ccccc1NC(=O)Cn1c(-c2nonc2N)nc2ccccc21	24.5% (inactive)
CCOc1ccccc1N1CC(O)=C(c2nc3ccccc3s2)C1=N	68.7% (active)
O=S(=O)(c1ccccc1)N1c2cc(Cl)ccc2Oc2nc3ccccc3nc21	-4.7% (inactive)
CCc1cc(C)c(O)c(CC)n1	-4.2% (inactive)
Cc1noc(C)c1CSc1nnc(-c2ccccc2)n1Cc1ccco1	2.6% (inactive)
Cc1ccc2[nH]c3c(=O)n(CCCN4CCOCC4)cnc3c2c1	-1.5% (inactive)
O=C(O)CCn1c(=O)c2ccccc2c2ccccc2c1=O	2% (inactive)
CCOC(=O)c1[nH]c(C)c(C(=O)Nc2ccccc2C)c1C	61.8% (active)
O=C(CSc1nnc(-c2cccs2)o1)c1cccs1	25.4% (inactive)
COCCOC(=O)c1[nH]c2c(c1C)C(=O)CC(c1cc(OC)ccc1OC)C2 (configuration not stated)	-3.5% (inactive)
CCOc1ccccc1NC(=O)N1CCC(c2nc3ccccc3[nH]2)CC1	2.8% (inactive)
FC(F)(F)c1ccc(N2CCN(c3ncnc4c3nnn4Cc3ccccc3Cl)CC2)cc1	-17.6% (inactive)
Cc1nn(-c2ccccc2)c(C)c1C(=O)OCC(=O)NCc1ccco1	-6.6% (inactive)
Cc1ccc2[nH]c(C(=O)O)c(-c3ccccc3)c2c1	-8.4% (inactive)
COc1ccc(C(=O)Nn2c(C)ccc2C)cc1OC	-1% (inactive)
CCOc1cc(S(=O)(=O)N2CCN(c3ccc(F)cc3)CC2)c(OCC)cc1-n1cnnn1	2.6% (inactive)
